{"source": "PubChem BioAssay AID906", "about": "(National Center for Advancing Translational Sciences (NCATS), 2007)", "note": "Some of the results follow. Inconclusive results are not listed. The source made the active and inactive calls. Calls come from the whole dose curve; as a rule, active = well fitted inhibition curve with a large enough effect; inconclusive = small, poorly fitted or top-dose-only effect, or another doubt; inactive = no such curve, though single readings can be large or run the other way."}
{"test": "Cell Viability - CRE-beta lactamase CHO cell - 40 hr assay", "conditions": "CRE-bla CHO viability, ATP luminescence; max response: stronger effect = lower value", "description": "NIH Chemical Genomics Center [NCGC] NIH Molecular Libraries Screening Centers Network [MLSCN] National Institutes of Environmental Health Sciences [NIEHS] National Toxicology Program [NTP] MLSCN Grant: 1X01MH079867-01 Assay Provider: Marshall W. Nirenberg, U.S. National Heart, Lung and Blood Institute NCGC Assay Overview: We have developed a 1536-well cell-based assay for quantitative high throughput screening (qHTS) against a number of cell lines to determine in vitro cytotoxicity of small molecules. This particular assay uses CRE-bla CHO cell line from Invitrogen.\nNCGC Assay Protocol Summary: The CellTiter-Glo luminescent cell viability assay (Promega) is a homogeneous method to measure the number of viable cells in culture. The end point readout of this assay is based on quantitation of intracellular ATP, an indicator of metabolic activity, using the luciferase reaction. Luciferase catalyzes the oxidation of beetle Luciferin to oxyluciferin and light in the presence of ATP. The luminescent signal is proportional to amount of ATP present. Using the CellTiter-Glo luminescent cell viability assay, the amount of cellular ATP was measured in the CRE-bla CHO cell line with complete culture medium following compound treatment for 40 hours. The assay was performed in opaque white Kalypsys 1536-well plates. In the screen, tamoxifen was used as positive control. The selected compounds were measured for their ability to cause acute toxicity in the cell line, as reflected by a decrease in intracellular ATP levels, in a concentration-dependent manner. Data were normalized to the controls for basal activity (DMSO only) and 100% inhibition (100 uM tamoxifen). AC50 values were determined from concentration-response data modeled with the standard Hill equation. NCGC Assay Protocol Summary 1. Reagent; 5 uL; 2000 CHO cells/well 2. Time; overnight; 37 °C incubation 3. Compounds; 23 nL; 5.9 nM to 46 uM 4. Controls; 23 nL; Tamoxifen 4.5 nM to 92 uM 5. Time; 40 hr; 37 °C incubation 6. Reagent; 5 uL; CellTiter Glo reagent 7. Time; 20 min; Room Temperature 8. Detection; Luminescence; Viewlux plate reader Keywords: cell viability, cytotoxicity, CHO cell line, luminescence, MLSMR, MLSCN, NIH Roadmap, qHTS, NCGC"}
{"smiles": "Cc1nc(SCC(=O)Nc2cc(C)on2)c2c3c(sc2n1)CCCC3", "max response": "-15.8% (inactive)"}
{"smiles": "COc1ccc(CCNC(=O)CSc2nc(C)nc3c2oc2ccccc23)cc1OC", "max response": "-16.6% (inactive)"}
{"smiles": "Cc1nn(-c2ccccc2)c2sc(C(=O)N(Cc3ccco3)C(C)C(=O)NC(C)(C)C)cc12", "note": "(stereo not given)", "Potency": "12.6 µM (active)"}
{"smiles": "CC1CCc2sc3nc(N4CCN(CCO)CC4)n4ncnc4c3c2C1", "note": "(stereo not given)", "max response": "-25.1% (inactive)"}
{"smiles": "CCc1nc(Nc2ccc3nccnc3c2)c2oc3ccccc3c2n1", "max response": "-16.6% (inactive)"}
